For seven sequences, binding signal results are on record in paper PMC11006913.

Holding throughout (test): PBM; 200 nM protein, PBS
Common to all, as to conditions: dsDNA, one strand shown

Assay [1] deals with HOXB9 (Homo sapiens, UniProt P17482 171-250, T197M).
For assay [2], the target named is HOXC9 (Homo sapiens, UniProt P31274 178-260, K195R).
For assay [3], the target named is HOXC10 (Homo sapiens, UniProt Q9NYD6 254-340).
The target of assay [4] is HOXB9 (Homo sapiens, UniProt P17482 171-250).
Assay [5] has as its target HOXC9 (Homo sapiens, UniProt P31274 178-260).
For assay [6], the target named is HOXD13 (Homo sapiens, UniProt P35453 263-343, T313R).
Assay [7] concerns the target HOXC9 (Homo sapiens, UniProt P31274 178-260, R193K).
Assay [8] deals with HOXD13 (Homo sapiens, UniProt P35453 263-343).
In assay [9] the target is HOXC10 (Homo sapiens, UniProt Q9NYD6 254-340, K271E).
Assay [10] deals with HOXD13 (Homo sapiens, UniProt P35453 263-343, T313A).
Assay [11] has as its target HOXB9 (Homo sapiens, UniProt P17482 171-250, R186Q).
The target in assay [12] is HOXC9 (Homo sapiens, UniProt P31274 178-260, R222W).
Assay [13] concerns the target MSX2 (Homo sapiens, UniProt P35548 130-214, R199I).
Assay [14] deals with MSX2 (Homo sapiens, UniProt P35548 130-214).
The target of assay [15] is PROP1 (Homo sapiens, UniProt O75360 56-141).
In assay [16] the target is PROP1 (Homo sapiens, UniProt O75360 56-141, R99H).
For assay [17], the target named is PROP1 (Homo sapiens, UniProt O75360 56-141, F88S).
For assay [18], the target named is MSX2 (Homo sapiens, UniProt P35548 130-214, F161Y).
In assay [19] the target is PRRX1 (Homo sapiens, UniProt P54821 80-166, F113S).
Assay [20] deals with PRRX1 (Homo sapiens, UniProt P54821 80-166).
Assay [21] addresses ALX4 (Homo sapiens, UniProt Q9H161 200-286).
For assay [22], the target named is ALX4 (Homo sapiens, UniProt Q9H161 200-286, Q225E).
Chain of ALX4 (Homo sapiens, UniProt Q9H161 200-286, Q225E) (Q9H161 200-286 Q225E): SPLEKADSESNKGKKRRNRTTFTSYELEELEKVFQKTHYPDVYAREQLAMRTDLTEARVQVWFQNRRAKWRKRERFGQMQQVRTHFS

Chain of HOXC9 (Homo sapiens, UniProt P31274 178-260, R193K) (P31274 178-260 R193K): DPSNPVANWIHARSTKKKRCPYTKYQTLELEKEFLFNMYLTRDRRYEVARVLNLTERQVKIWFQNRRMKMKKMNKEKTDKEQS
Chain of HOXD13 (Homo sapiens, UniProt P35453 263-343, T313R) (P35453 263-343 T313R): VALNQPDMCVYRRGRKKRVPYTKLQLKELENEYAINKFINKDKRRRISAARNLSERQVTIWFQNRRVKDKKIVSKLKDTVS
Chain of HOXB9 (Homo sapiens, UniProt P17482 171-250, R186Q) (P17482 171-250 R186Q): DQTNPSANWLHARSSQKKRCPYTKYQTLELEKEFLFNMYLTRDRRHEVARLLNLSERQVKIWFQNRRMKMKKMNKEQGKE
Chain of HOXD13 (Homo sapiens, UniProt P35453 263-343, T313A) (P35453 263-343 T313A): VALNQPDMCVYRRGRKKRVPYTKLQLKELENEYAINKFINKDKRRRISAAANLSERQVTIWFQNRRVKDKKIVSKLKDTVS
Chain of HOXC10 (Homo sapiens, UniProt Q9NYD6 254-340, K271E) (Q9NYD6 254-340 K271E): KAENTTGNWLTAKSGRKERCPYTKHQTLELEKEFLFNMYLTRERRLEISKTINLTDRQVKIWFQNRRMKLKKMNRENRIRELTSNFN
Chain of HOXC9 (Homo sapiens, UniProt P31274 178-260) (P31274 178-260): as the sequence (P31274 178-260 R193K) above, with K16R counted along it
Chain of HOXD13 (Homo sapiens, UniProt P35453 263-343) (P35453 263-343): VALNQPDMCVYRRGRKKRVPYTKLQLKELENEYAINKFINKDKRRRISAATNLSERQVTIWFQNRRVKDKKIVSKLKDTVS
Chain of HOXC9 (Homo sapiens, UniProt P31274 178-260, K195R) (P31274 178-260 K195R): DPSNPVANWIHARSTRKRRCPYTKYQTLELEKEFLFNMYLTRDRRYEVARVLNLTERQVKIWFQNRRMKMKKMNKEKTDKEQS
Chain of HOXB9 (Homo sapiens, UniProt P17482 171-250, T197M) (P17482 171-250 T197M): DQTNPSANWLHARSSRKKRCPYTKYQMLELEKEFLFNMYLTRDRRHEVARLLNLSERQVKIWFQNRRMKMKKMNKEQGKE
Chain of HOXC10 (Homo sapiens, UniProt Q9NYD6 254-340) (Q9NYD6 254-340): as the sequence (Q9NYD6 254-340 K271E) above, with E18K counted along it
Chain of HOXB9 (Homo sapiens, UniProt P17482 171-250) (P17482 171-250): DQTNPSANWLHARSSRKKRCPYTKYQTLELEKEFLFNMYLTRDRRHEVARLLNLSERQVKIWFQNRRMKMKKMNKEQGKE
Chain of HOXC9 (Homo sapiens, UniProt P31274 178-260, R222W) (P31274 178-260 R222W): as the sequence (P31274 178-260 R193K) above, with K16R, R45W counted along it
Chain of MSX2 (Homo sapiens, UniProt P35548 130-214, R199I) (P35548 130-214 R199I): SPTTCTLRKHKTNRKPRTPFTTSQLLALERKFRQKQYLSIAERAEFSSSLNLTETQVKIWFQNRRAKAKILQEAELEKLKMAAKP
Chain of PRRX1 (Homo sapiens, UniProt P54821 80-166, F113S) (P54821 80-166 F113S): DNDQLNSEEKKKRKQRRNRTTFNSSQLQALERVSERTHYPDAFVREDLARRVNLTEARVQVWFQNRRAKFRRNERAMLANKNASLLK
Chain of PRRX1 (Homo sapiens, UniProt P54821 80-166) (P54821 80-166): as the sequence (P54821 80-166 F113S) above, with S34F counted along it
Chain of MSX2 (Homo sapiens, UniProt P35548 130-214, F161Y) (P35548 130-214 F161Y): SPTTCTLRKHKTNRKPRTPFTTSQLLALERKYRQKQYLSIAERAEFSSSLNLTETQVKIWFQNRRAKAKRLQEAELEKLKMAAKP
Chain of PROP1 (Homo sapiens, UniProt O75360 56-141, F88S) (O75360 56-141 F88S): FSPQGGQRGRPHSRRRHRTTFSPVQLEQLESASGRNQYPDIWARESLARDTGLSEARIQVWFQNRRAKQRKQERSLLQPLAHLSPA
Chain of PROP1 (Homo sapiens, UniProt O75360 56-141, R99H) (O75360 56-141 R99H): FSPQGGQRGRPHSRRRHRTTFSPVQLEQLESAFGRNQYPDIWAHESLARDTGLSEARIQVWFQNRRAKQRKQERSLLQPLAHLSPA
Chain of ALX4 (Homo sapiens, UniProt Q9H161 200-286) (Q9H161 200-286): as the sequence (Q9H161 200-286 Q225E) above, with E26Q counted along it
Chain of MSX2 (Homo sapiens, UniProt P35548 130-214) (P35548 130-214): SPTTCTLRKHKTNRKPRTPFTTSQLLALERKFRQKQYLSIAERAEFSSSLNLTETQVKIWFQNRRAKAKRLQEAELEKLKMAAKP
Chain of PROP1 (Homo sapiens, UniProt O75360 56-141) (O75360 56-141): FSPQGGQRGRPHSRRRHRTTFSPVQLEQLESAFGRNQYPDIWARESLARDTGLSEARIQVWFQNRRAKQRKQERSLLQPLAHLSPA

With CTCATAAA, the binding signal was 9.59 upbm affinity estimate (log intensity, higher = more binding, comparable within an allelic series) in the assay with HOXB9 [1]; 12.6 upbm affinity estimate (log intensity, higher = more binding, comparable within an allelic series) with HOXC9 [2]; 12.4 upbm affinity estimate (log intensity, higher = more binding, comparable within an allelic series) in the assay with HOXC10 [3]; 11.9 upbm affinity estimate (log intensity, higher = more binding, comparable within an allelic series) with HOXB9 [4]; 12.8 upbm affinity estimate (log intensity, higher = more binding, comparable within an allelic series) with HOXC9 [5]; 11.2 upbm affinity estimate (log intensity, higher = more binding, comparable within an allelic series) with HOXD13 [6]. In addition, the binding signal with HOXC9 [7] was 12.6 upbm affinity estimate (log intensity, higher = more binding, comparable within an allelic series); with HOXD13 [8], 12.5 upbm affinity estimate (log intensity, higher = more binding, comparable within an allelic series); with HOXC10 [9], 11.8 upbm affinity estimate (log intensity, higher = more binding, comparable within an allelic series); with HOXD13 [10], 12.2 upbm affinity estimate (log intensity, higher = more binding, comparable within an allelic series); with HOXB9 [11], 11.5 upbm affinity estimate (log intensity, higher = more binding, comparable within an allelic series); with HOXC9 [12], 11.1 upbm affinity estimate (log intensity, higher = more binding, comparable within an allelic series).

Turning to CCGCCTGC, the binding signal is 8.29 upbm affinity estimate (log intensity, higher = more binding, comparable within an allelic series) with HOXB9 [1]; 9.62 upbm affinity estimate (log intensity, higher = more binding, comparable within an allelic series) with HOXC9 [2]; 8.24 upbm affinity estimate (log intensity, higher = more binding, comparable within an allelic series) with HOXB9 [4]; 9.64 upbm affinity estimate (log intensity, higher = more binding, comparable within an allelic series) in the assay with HOXC9 [5]; 9.41 upbm affinity estimate (log intensity, higher = more binding, comparable within an allelic series) with MSX2 [13]; 9.49 upbm affinity estimate (log intensity, higher = more binding, comparable within an allelic series) with HOXC9 [7]. In addition, the binding signal was 9.55 upbm affinity estimate (log intensity, higher = more binding, comparable within an allelic series) with MSX2 [14]; 6.72 upbm affinity estimate (log intensity, higher = more binding, comparable within an allelic series) with PROP1 [15]; 6.65 upbm affinity estimate (log intensity, higher = more binding, comparable within an allelic series) with PROP1 [16]; 8.24 upbm affinity estimate (log intensity, higher = more binding, comparable within an allelic series) with HOXB9 [11]; 9.72 upbm affinity estimate (log intensity, higher = more binding, comparable within an allelic series) with HOXC9 [12]; 6.62 upbm affinity estimate (log intensity, higher = more binding, comparable within an allelic series) with PROP1 [17]. For the same sequence, in the assay with MSX2 [18], the binding signal is 9.55 upbm affinity estimate (log intensity, higher = more binding, comparable within an allelic series).

For the sequence ACAATAAA, the binding signal with HOXB9 [1] was 9.83 upbm affinity estimate (log intensity, higher = more binding, comparable within an allelic series); with HOXC9 [2], 12.6 upbm affinity estimate (log intensity, higher = more binding, comparable within an allelic series); with HOXC10 [3], 12.3 upbm affinity estimate (log intensity, higher = more binding, comparable within an allelic series); with HOXB9 [4] it was 12 upbm affinity estimate (log intensity, higher = more binding, comparable within an allelic series); with HOXC9 [5], 12.9 upbm affinity estimate (log intensity, higher = more binding, comparable within an allelic series); in the assay with HOXD13 [6], 10.9 upbm affinity estimate (log intensity, higher = more binding, comparable within an allelic series). Further, the binding signal was 12.7 upbm affinity estimate (log intensity, higher = more binding, comparable within an allelic series) with HOXC9 [7]; 12.1 upbm affinity estimate (log intensity, higher = more binding, comparable within an allelic series) with HOXD13 [8]; 11.7 upbm affinity estimate (log intensity, higher = more binding, comparable within an allelic series) with HOXC10 [9]; 11.8 upbm affinity estimate (log intensity, higher = more binding, comparable within an allelic series) with HOXD13 [10]; 11.7 upbm affinity estimate (log intensity, higher = more binding, comparable within an allelic series) with HOXB9 [11]; 11.1 upbm affinity estimate (log intensity, higher = more binding, comparable within an allelic series) in the assay with HOXC9 [12].

For GCCGGAGC, the binding signal in the assay with HOXB9 [1] was 8.56 upbm affinity estimate (log intensity, higher = more binding, comparable within an allelic series); with PRRX1 [19] it was 9.3 upbm affinity estimate (log intensity, higher = more binding, comparable within an allelic series); with HOXB9 [4], 8.68 upbm affinity estimate (log intensity, higher = more binding, comparable within an allelic series); in the assay with HOXB9 [11], 8.69 upbm affinity estimate (log intensity, higher = more binding, comparable within an allelic series); with PRRX1 [20], 9.61 upbm affinity estimate (log intensity, higher = more binding, comparable within an allelic series).

Consider GGAGCCAC, for which the binding signal was 8.39 upbm affinity estimate (log intensity, higher = more binding, comparable within an allelic series) with HOXB9 [1]; 8.24 upbm affinity estimate (log intensity, higher = more binding, comparable within an allelic series) in the assay with ALX4 [21]; 8.19 upbm affinity estimate (log intensity, higher = more binding, comparable within an allelic series) with ALX4 [22]; 8.65 upbm affinity estimate (log intensity, higher = more binding, comparable within an allelic series) with HOXB9 [4]; 8.65 upbm affinity estimate (log intensity, higher = more binding, comparable within an allelic series) in the assay with HOXB9 [11].

AATAAAAC: the binding signal was 9.76 upbm affinity estimate (log intensity, higher = more binding, comparable within an allelic series) with HOXB9 [1]; 12.3 upbm affinity estimate (log intensity, higher = more binding, comparable within an allelic series) with HOXC10 [3]; 10.6 upbm affinity estimate (log intensity, higher = more binding, comparable within an allelic series) with ALX4 [22]; 11.8 upbm affinity estimate (log intensity, higher = more binding, comparable within an allelic series) in the assay with HOXB9 [4]; 10.9 upbm affinity estimate (log intensity, higher = more binding, comparable within an allelic series) in the assay with HOXD13 [6]; 11.9 upbm affinity estimate (log intensity, higher = more binding, comparable within an allelic series) with HOXD13 [8]. Besides, the binding signal in the assay with HOXC10 [9] was 11.7 upbm affinity estimate (log intensity, higher = more binding, comparable within an allelic series); with HOXD13 [10], 11.6 upbm affinity estimate (log intensity, higher = more binding, comparable within an allelic series); in the assay with HOXB9 [11], 11.5 upbm affinity estimate (log intensity, higher = more binding, comparable within an allelic series); with HOXC9 [12], 11.2 upbm affinity estimate (log intensity, higher = more binding, comparable within an allelic series).

For ATAAAATG, the binding signal in the assay with HOXB9 [1] was 9.81 upbm affinity estimate (log intensity, higher = more binding, comparable within an allelic series); with HOXC9 [2] it was 12.5 upbm affinity estimate (log intensity, higher = more binding, comparable within an allelic series); with HOXB9 [4] it was 11.7 upbm affinity estimate (log intensity, higher = more binding, comparable within an allelic series); with HOXC9 [5] it was 12.6 upbm affinity estimate (log intensity, higher = more binding, comparable within an allelic series); with HOXC9 [7] it was 12.6 upbm affinity estimate (log intensity, higher = more binding, comparable within an allelic series); with HOXB9 [11] it was 11.6 upbm affinity estimate (log intensity, higher = more binding, comparable within an allelic series). Besides, the binding signal with HOXC9 [12] is 11 upbm affinity estimate (log intensity, higher = more binding, comparable within an allelic series).
